Source: PubChem BioAssay (National Center for Advancing Translational Sciences (NCATS))
MARV entry inh: inhibitors of Marburg virus binding or cell entry; Marburg virus pseudotyped entry inhibition, cell reporter; Potency, µM (top dose mostly 37.8 µM), without a hit: at the top dose activity change, negative = inhibition, hits mostly inhibitors; 300,000 compounds, 1.8% hits; calls by dose curve; tested in HEK293 cells; note: potency is the fitted concentration of half-maximal effect; % is set by controls: 0 for no effect and ±100 for the full control effect
Lassa entry inh: inhibitors of Lassa virus binding or cell entry; 300,000 compounds, 1.2% hits; Lassa virus pseudotype entry inhibition, cell reporter; AID 540256; Potency, µM (series often up to 37.9 µM), inactives show at the highest dose activity change, negative = inhibition, usual class: inhibitors; calls by dose curve; tested in HEK293 cells; note: potency is the fitted concentration of half-maximal effect; % is set by controls: 0 for no effect and ±100 for the full control effect; nearly all actives have a fitted effect of over 50% in size
CHX counter: counter-screen for Shiga toxin inhibitors: cycloheximide protein synthesis inhibition. cell reporter, cycloheximide protein synthesis inhibition counterscreen. max response, %. 300,000 compounds, 12% hits; in the data active = max response mostly above about 13%, no sharp cut-off; inactive = mostly below about 14%; note: read at 38.3 µM for the half of the compounds with a filed dose; 0% is about no effect
Shiga inhibitor: inhibitors of Shiga toxin in Vero cells; 290,000 compounds, 9.2% hits; AID 2315; Vero cells, Shiga toxin protein synthesis inhibition reporter; inhibition, % at 38.7 µM; in the data active = inhibition mostly above about 28%, no sharp cut-off; inactive = mostly below about 43%; note: 0% is about no effect
HCV inhibitor: inhibitors of hepatitis C virus infection; Huh7.5.1 HCVcc-Cre infection, luciferase reporter, 44 h; Potency, µM (series often up to 41.8 µM), inactives show at the top dose activity change, negative = inhibition, most hits filed as inhibitors; 340,000 compounds, 3.4% hits; active = well fitted inhibition curve with a large enough effect; inconclusive = small, poorly fitted or top-dose-only effect, or another doubt; inactive = no such curve, though single readings can be large or run the other way; note: potency is the fitted concentration of half-maximal effect; % is set by controls: 0 for no effect and ±100 for the full control effect
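Cells seeded at 1,000/well and cultured 4 h, then compounds added followed by HCVcc-Cre virus (~0.5 moi). After 44 h further culture, luciferase substrate was added, plates held 15 min at room temperature, and luminescence read for 15 sec.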
FMDV inh: blocks foot and mouth disease virus; FMDV antiviral cell-based qHTS; Potency, µM (top dose mostly 57.9 µM), inactives show top-dose activity change, negative = inhibition, usual class: inhibitors; 410,000 compounds, 1.2% hits; calls by dose curve; tested in HEK293T cells; note: read-out not given here; potency is the fitted concentration of half-maximal effect; % is set by controls: 0 for no effect and ±100 for the full control effect; nearly all actives have a fitted effect of over 45% in size
Active calls of the source: *; ? = inconclusive; · = no result shown; [ ] = another dose, or the depositor's remark. Sampled rows, rich in hits. Any-hit rate of the full collection: about 13%.

SMILES	MARV entry inh	Lassa entry inh	CHX counter	Shiga inhibitor	HCV inhibitor	FMDV inh
COc1cccc(NC(=S)N2c3ccccc3CC2C)c1 (stereo not given)	16%[46.1 µM]	5%[46.1 µM]	19*	31	-3%	0%
c1ccc(CCNCc2ccccc2)cc1	-13%	13%	7	-11	4%	10%
NC(=O)C(=O)NN=C1CCC(c2ccccc2)CC1 (stereo not given)	7%	-1%	9	15	5%	9%
O=C(CN1C(=O)c2ccccc2S1(=O)=O)c1ccc(OC(F)F)cc1	1.3µM*	0.89µM*	-5	-15	7%	?
Cc1ccc2nc(-c3cccc(Br)c3)cc(C(=O)NC3=NCCS3)c2c1	-13%	-17%	15	76*	4%	19%
COc1cccc(CNC(=O)CSc2nnc(C)c3c(C)n(-c4ccccc4)nc23)c1	·	21%[46.1 µM]	·	·	·	-28%
O=C(Nc1ccc2oc(=O)ccc2c1)c1ccc(-c2cccc(Cl)c2)o1	·	·	-2	-4	10µM*	-17%
COC(=O)C1C(c2ccccc2)C(C(=O)OCc2ccco2)C1c1ccccc1 (stereo not given)	21µM*	?	72*	125*	?	-13%
COc1cccc(C(=O)Nc2ccc(NC(=O)C3CC3)nc2)c1	0%[46.1 µM]	-2%[46.1 µM]	18*	24	11%	-6%
Nc1ccc(N2CCN(c3ccc(Cl)c(Cl)c3)CC2)cc1	3%	-25%	4	24*	?	0%
O=C(Nc1ccc(O)cc1)c1ccc(C(=O)c2ccccc2)o1	-5%	?	23	55*	?	5%
Cc1ccc(CNC(=O)c2ccc(CS(=O)(=O)c3ccccc3C)o2)cc1	-2%[46.1 µM]	?	1	-7	-7%	-20%
C=CCn1c2ccccc2c(=O)c2cc(C#Cc3cc(OC)cc(OC)c3)ccc21	·	·	·	·	?	-2%
COc1ccccc1NC(=O)CN1CCN(CC(=O)Nc2ccc(OCc3ccccc3)cc2)CC1	?	11µM*	20*	18	6%	?
COC(=O)c1c(C)[nH]c(C(=O)C(Cc2ccccc2)N(C)C)c1C (stereo not given)	12%	29%	26*	96*	5%	19%
O=C(/C=C/c1ccco1)NCC(=O)N/N=C/c1ccc([N+](=O)[O-])cc1	·	·	-2	2	-8%	-3%
Nc1nonc1C(=O)N/N=C/c1cc2c(cc1[N+](=O)[O-])OCO2	?	9%[46.1 µM]	8	33	-8%	-3%
O=C(N/N=C/c1cccc(O)c1)c1ccc(COc2ccc3c(c2)CCC3)o1	?	6%	35*	57*	0%	?
O=C(CCc1ccccc1)Nc1ccc2c(c1)OCCO2	?	-27%	48*	67*	11%	3%
CC1CCc2nc3ccccc3c(C(=O)OCC(=O)NC3CCS(=O)(=O)C3)c2C1 (stereo not given)	-10%[46.1 µM]	-9%	6	-13	10µM*	-10%
CC1CCN(c2ccc(-c3nc(-c4ccccc4)no3)cc2[N+](=O)[O-])CC1	?	?	44*	82*	·	5%
Cc1cc(C)n(CC(=O)NNC(=O)c2cccc(C(F)(F)F)c2)n1	·	·	-1	-5	7%	-19%
c1ccc(Nc2nc(Nc3ccccc3)nc(N3CCNCC3)n2)cc1	6.3µM*	-18%[46.1 µM]	-1	-8	-26%	-8%
CN(c1ccccc1)S(=O)(=O)c1nnc(NC(=O)c2cccs2)s1	·	5%[46.1 µM]	·	·	·	20%
Cc1ccc2sc(N3CCN(C(=O)c4ccc([N+](=O)[O-])o4)CC3)nc2c1C	9%	?	·	·	?	0%
SMILES	MARV entry inh	Lassa entry inh	CHX counter	Shiga inhibitor	HCV inhibitor	FMDV inh
CCc1ccc(OCC(=O)O/N=C(\N)c2cccnc2)cc1	0%	19%	32*	44*	6%	20%
COc1ccccc1/C=C/C=N/NC(=O)c1cc(-c2ccc(C)o2)[nH]n1	?	?	2	-8	10µM*	-6%
CC1=CC(C)(C)Nc2ccc(C)cc21	6%	1%	-6	-9	12%	0%
Cc1ccc(C(=O)/C=C/Nc2cccc([N+](=O)[O-])c2)o1	?	?	64*	63*	-3%	0%
O=C(NN=Cc1ccc2c(c1)OCO2)c1ccccc1	?	?	·	·	5%	1%
C/C(CCc1oc2c(Br)cc(Br)cc2c1-c1ccc(C)o1)=N\O	-12%	-3%	-2	-2	?	·
COc1ccc(CC2C(=O)OC(C)(C)OC2=O)c(Cl)c1OC	-16%[46.1 µM]	-12%[46.1 µM]	-1	3	3%	-7%
CC(C)c1ccc(C(=O)CSc2ncn[nH]2)cc1	6%	11%	31*	81*	-1%	40%
O=C(CCS(=O)(=O)c1cccs1)NC1CCCCCC1	?	?	31*	115*	?	69%
O=C(Nc1ccc(F)cc1)c1cccc2ccccc12	·	·	24*	15	-11%	55%
COc1ccc(Nc2nc(Cl)nc(Nc3ccc(OC)cc3OC)n2)c(OC)c1	?	-26%	-4	-2	?	-23%
CCc1cccc(NC(=O)CCS(=O)(=O)c2cc3c(cc2C)NC(=O)CO3)c1	·	·	-1	-3	6%	-15%
O=C(Nc1ccc2oc(=O)ccc2c1)c1cc2ccccc2o1	?	-7%	35*	54*	?	43%
O=C(Nc1ccc(F)cc1)C1CCCN(c2cnccn2)C1 (stereo not given)	·	·	-3	10	-26%	-7%
CCOC(=O)CNC(=O)CSc1nnc(-c2cccc(C)c2)n1-c1ccc(OC)cc1	14%	-1%	-1	-9	6%	-4%
COC(=O)c1ccccc1Oc1ccc(NC(=O)c2ccco2)cc1	·	·	11	39	-3%	16%
O=C1C=CC(=O)N1c1ccccc1N1C(=O)C=CC1=O	?	11µM*	·	·	?	?
COc1ccccc1CNCC(=O)NCc1ccc(C)cc1	·	·	1	-12	6%	-6%
CC(C)CC(=O)Nc1ccc(C(=O)CN2CCN(c3ccc(O)cc3)CC2)cc1	?	19%[46.1 µM]	-1	19	-5%	11%
Cc1occc1C(=O)OCC(=O)Nc1ccc(F)cc1	19%	?	36*	75	-10%	25%
CSc1nnc(NC(=O)C2CCCCC2)s1	·	·	-2	-3	8%	43%
CCOc1ccc(N(Cc2cc3ccc(C)cc3[nH]c2=O)C(=O)COC)cc1	-1%[46.1 µM]	-3%	24*	29	-8%	-13%
CC(CN1CCN(C)CC1)OC(=O)c1cccc(Cl)c1 (stereo not given)	9%[46.1 µM]	12%	17*	52*	15%	33%
COc1ccccc1N1CCN(C(=O)c2cc3c(-c4ccccc4F)nn(C)c3s2)CC1	-24%[46.1 µM]	?	·	·	·	?
CCc1ccc(C(=O)Nc2ccc3c(c2)n(C)c(=O)n3C)cc1	15%	-1%	12*	·	-13%	76%
